# In the library only some 3.1% were active in any assay of this set; here they are far more common.
# FadD28 FP inh: blocks FadD28 binding to the bisubstrate probe | fluorescence polarization | inhibition, % at 12.5 µM | 360,000 compounds, 0.22% hits | AID 588549; in the data active = inhibition above about 8.5%, passing the limit was not always enough
# GDH-TPI inh: GDH-TPI coupled enzyme inhibition counter-screen; GDH-TPI coupled enzyme counterscreen, NADH absorbance; inhibition, % at 4.8 µM; 360,000 compounds, 1.2% hits; in the data active = inhibition above about 30%;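 note: 0% = DMSO wells and 100% = wells lacking the enzyme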
# BioA inh: inhibitors of Mycobacterium tuberculosis BioA enzyme. purified M. tuberculosis BioA enzyme, plate reader. inhibition, % at 9.99 µM. 360,000 compounds, 0.096% hits; in the data active = inhibition above about 40%
# Mtb FBA inh: inhibits M. tuberculosis FBA enzyme; P9WQA3; inhibition, % at 1 µM; 360,000 compounds, 2.3% hits; AID 588726; purified M. tuberculosis FBA, fluorescence read-out; in the data active = inhibition above about 27%;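 note: 0% = vehicle and 100% = reference inhibitor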
# Target sequence (P9WQA3 whole entry, looked up): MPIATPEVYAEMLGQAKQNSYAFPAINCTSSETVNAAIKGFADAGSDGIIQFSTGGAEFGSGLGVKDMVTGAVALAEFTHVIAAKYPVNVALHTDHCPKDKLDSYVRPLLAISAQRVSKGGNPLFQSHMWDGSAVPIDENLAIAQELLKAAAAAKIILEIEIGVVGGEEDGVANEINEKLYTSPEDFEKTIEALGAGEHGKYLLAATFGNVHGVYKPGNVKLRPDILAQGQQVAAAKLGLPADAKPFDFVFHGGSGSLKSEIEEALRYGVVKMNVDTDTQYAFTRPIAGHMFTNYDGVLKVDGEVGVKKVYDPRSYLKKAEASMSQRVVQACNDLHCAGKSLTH
# SARS 3CLpro inh: SARS-CoV 3CLpro protease inhibition; recombinant SARS-CoV 3CLpro, quenched FRET peptide cleavage; inhibition, % at 6 µM; 290,000 compounds, 0.14% hits; in the data active = inhibition above about 12%
# Starred values were filed as active, the others as inactive; . = no result shown; + = active, no number.
SMILES,FadD28 FP inh,GDH-TPI inh,BioA inh,Mtb FBA inh,SARS 3CLpro inh
CCN(CC)S(=O)(=O)c1ccc(N=Cc2c(C)c(C#N)c(=O)n(C)c2O)cc1,-3.3,37.8*,.,2.8,-1.1
CCOC(=O)C1CCN(c2ncnc3c2[nH]c2cccc(OC)c23)CC1,-2.2,27.1,-2.1,124.7*,6.1
O=C(N/N=C/c1cccs1)C(=O)Nc1cccc(Cl)c1,-2.2,20.2,.,-2.2,-0.6
CCOc1cc(C(=O)N/N=C/C(Br)=C/c2ccccc2)cc(OCC)c1OCC,-2.7,31.5*,.,-3.1,2.8
O=C(NCc1ccncn1)[C@@H]1[C@@H](CO)[C@@H]2Cn3c(cccc3=O)[C@H]1N2CC1CC1,.,.,-0.4,.,.
CCCn1nnc(NC(=S)NC(=O)c2ccc(-c3ccc(Br)cc3)o2)n1,-0.9,34.6*,.,4.0,-2.0
C[C@@H]1CN([C@H](C)CO)C(=O)c2cc(NC(=O)c3ccccc3)ccc2O[C@@H](C)CCCCO[C@H]1CN(C)C(=O)CCC(F)(F)F,.,.,0.6,.,.
COCC(=O)Nc1ccc2c(c1)OC[C@@H](C)N(Cc1ccccc1F)C[C@H](C)[C@H](OC)CN(C)C2=O,.,.,1.5,.,.
C/C(=N/NC(=O)c1ccccn1)c1ccc(O)cc1,-0.5,32.5*,-1.2,-0.3,8.9
Cc1ccc(S(=O)(=O)Nc2ccc(Nc3nccn4c(-c5ccc6ccccc6c5)cnc34)cc2)cc1,-2.2,31.9*,-1.7,11.3,.
COc1cccc(/C=C2\SC(=O)N(CCC(=O)N3CCCCC3CCO)C2=O)c1 (stereo not given),-0.9,30.8*,0.4,-0.6,2.7
N#CC(C#N)=Cc1ccc(N2CCOCC2)cc1,-1.4,41.2*,-2.9,-7.0,2.0
C[C@H]1CN([C@@H](C)CO)C(=O)c2cc(Br)cnc2O[C@@H]1CN(C)C(=O)C1CC1,.,.,-2.5,.,.
COc1ccc(C(=O)Nc2ccc(-c3ccc(C)o3)cc2)cc1S(=O)(=O)N1CCOCC1,-1.1,37.9*,-1.4,2.2,-2.4
CCCCNc1c(-c2ccc(OC)c(Sc3ccc(OC)cc3)c2)nc2cnccn12,3.9,5.3,-0.8,20.4,.
CO[C@H]1O[C@H](CO)[C@@H](OC(=O)Nc2ccccc2)[C@H](OC(=O)Nc2ccc3c(c2)OCO3)[C@@H]1OC(=O)Nc1ccc2c(c1)OCO2,.,.,-1.1,.,.
CCOC(=O)c1[nH]cnc1C(=O)Nc1cccc(OC)c1,-2.7,5.2,.,3.0,-0.7
Cc1ccc(S(=O)(=O)/N=C2/NC(=O)/C(=C\c3cc(Br)cc(Br)c3O)S2)cc1,50.2*,10.0,1.3,-1.9,-0.5
CCCCCCn1c(N)c(C(=O)NCCN2CCOCC2)c2nc3ccccc3nc21,-5.1,-0.9,-0.3,49.8*,-1.0
CC(C)C#Cc1cnc2c(c1)C(=O)N([C@@H](C)CO)C[C@@H](C)[C@@H](CN(C)C(=O)c1ccccc1F)O2,.,.,1.9,.,.
Cc1ccc(-c2nc3ccccc3c(=O)n2Cc2ccccc2)cc1,-4.4,5.9,-1.7,2.3,4.2
CN(C)CC#Cc1ccc([C@@H]2[C@H]3CN(C(=O)C4CCCC4)CCCCN3[C@H]2CO)cc1,.,.,5.1,.,.
CCOc1ccc2noc3c2c1C(=O)c1ccccc1-3,0.9,-2.4,-11.4,-5.9,2.5
CCOC(=O)CNC(=O)c1sc(NC(=O)/C=C/c2ccccc2)nc1C,-1.0,32.5*,-0.8,5.0,1.5
COc1cc(C(=O)C(O)c2ccc(O)c(OC)c2)ccc1O (stereo not given),-3.6,26.3,-0.6,-3.0,.
SMILES,FadD28 FP inh,GDH-TPI inh,BioA inh,Mtb FBA inh,SARS 3CLpro inh
CN(C)CCCNC(=O)C[C@@H]1CC[C@@H]2[C@H](COC[C@@H](O)CN2S(=O)(=O)c2ccc(Cl)cc2)O1,.,.,0.3,.,.
COc1cccc(N2C(=O)NC(=O)/C(=C/c3ccc4c(c3)Cc3ccccc3-4)C2=O)c1,-3.5,0.0,-1.8,6.1,4.3
CCOc1ccc(/C=C/C(=O)N(CC)CC(=O)Nc2c(F)cccc2F)cc1OC,-3.3,31.9*,-0.4,9.9,.
Cc1noc(C)c1S(=O)(=O)N(C)C[C@@H]1OCCCC[C@@H](C)Oc2ccc(NC(=O)Cc3ccccc3)cc2C(=O)N([C@@H](C)CO)C[C@H]1C,.,.,-2.1,.,.
O=C(Nc1ccc2c(c1)[C@@H]1C[C@H](CC(=O)N3CCCCC3)O[C@H](CO)[C@@H]1O2)NC1CCCC1,.,.,-1.6,.,.
COc1ccc(NC(=O)N(C)C[C@@H]2OCCCC[C@H](C)Oc3ccc(NC(=O)c4ccncc4)cc3C(=O)N([C@@H](C)CO)C[C@H]2C)cc1,.,.,-7.4,.,.
CCCCCCSc1cccc(-c2nc3ccc(C)cn3c2NCc2ccccc2)c1,-4.0,9.2,-3.4,35.8*,.
O=C(C[C@@H]1CC[C@H]2[C@@H](COC[C@@H](O)CN2S(=O)(=O)c2cccc(Cl)c2)O1)NCCCN1CCOCC1,.,.,1.2,.,.
C[C@@H]1CN([C@@H](C)CO)C(=O)c2cccc(NS(=O)(=O)c3ccccc3)c2O[C@@H]1CN(C)CC1CC1,.,.,2.1,.,.
C[C@H](NC(=O)[C@@H]1[C@@H](CO)[C@@H]2Cn3c(cccc3=O)[C@@H]2N1Cc1ccncc1)c1ccccc1,.,.,-0.1,.,.
Cn1c(O)c(C=NC2CCN(Cc3ccccc3)CC2)c(=O)[nH]c1=O,-3.2,0.5,.,-4.9,2.2
CCCCN1C(=O)C(NC(C)=O)c2cc(Br)ccc21 (stereo not given),-1.8,1.7,1.7,-2.3,3.8
CN(C)c1ccc(/C=C/c2nnnn2-c2ccccc2)cc1,0.9,40.7*,-1.2,-1.1,6.9
C[C@H]1CN([C@@H](C)CO)C(=O)c2cc(NC(=O)Nc3ccc(C(F)(F)F)cc3)ccc2O[C@@H]1CN(C)Cc1ccc2c(c1)OCO2,.,.,-1.5,.,.
Cc1ccc(CNc2oc(-c3cccs3)nc2C#N)cc1,2.4,7.4,1.3,+,0.3
Cc1cc2c(cc1C)NC(c1cccnc1)C1=C(CC(C)(C)CC1=O)N2 (stereo not given),-1.4,32.9*,-1.8,-2.4,0.3
O=[N+]([O-])c1ccc(Oc2cccnc2)c([N+](=O)[O-])c1,-4.3,2.3,.,-1.8,.
COCCNC(=O)C[C@@H]1C[C@@H]2c3cc(NC(=O)CN(C)C)ccc3O[C@@H]2[C@@H](CO)O1,.,.,0.2,.,.
COc1ccc(C2C3=C(CCCC3=O)N(CC(=O)O)C3=C2C(=O)CCC3)cc1Cl,-1.0,-0.4,-1.1,178.1*,4.0
COC(=O)c1ccc(C2Nc3ccccc3NC3=C2C(=O)CC(C)(C)C3)cc1 (stereo not given),-3.4,19.3,-0.6,-2.7,3.3
COc1ccc(OC)c(CN2CCN(Cc3cc(=O)oc4cc(O)ccc34)CC2)c1,-1.1,10.5,2.1,114.7*,-3.6
CCOC(=O)C(=CNc1ccc(S(N)(=O)=O)cc1)C(=O)OCC,-4.0,40.5*,-1.4,-0.8,1.4
COc1ccc(Nc2nc(-c3ccccc3)nc3ccccc23)cc1S(=O)(=O)N1CCOCC1,-0.7,40.3*,-1.5,7.4,-1.9
CO[C@@H]1CN(C)C(=O)c2ccc(NC(=O)c3cccc(F)c3)cc2OC[C@@H](C)N(C)C[C@H]1C,.,.,0.1,.,.
Cc1ccc2oc(-c3ccco3)cc(=O)c2c1,-2.4,31.3*,.,122.7*,1.3
CC(/C=N/NC(=O)c1ccncc1)=C\c1ccccc1,-1.8,44.6*,-1.2,-2.3,3.0
CO[C@H]1CN(C)C(=O)c2ccc(NC(C)=O)cc2OC[C@@H](C)N(Cc2cncnc2)C[C@H]1C,.,.,3.4,.,.

# Screening data as filed in PubChem BioAssay.
